The values below come from PubChem BioAssay (NCI).

Among the test systems are DU-145 prostate; K-562 leukemia; MALME-3M melanoma; MDA-MB-231 breast; RXF 393 renal; SF-268 CNS; SF-295 CNS; SF-539 CNS; UACC-257 melanoma; M14 melanoma; HCT-15 colon; HT29 colon; SNB-75 CNS; SNB-19 CNS; U251 CNS; PC-3 prostate; SK-MEL-5 melanoma; UACC-62 melanoma; LOX IMVI melanoma; SK-MEL-28 melanoma.
Experiment in all cases: NCI-60 one-dose screen, 48 h (100 = growth as untreated, 0 = no growth, -100 = all killed)
What all share (conditions): 10 µM unless noted

About 83,000 compounds went through this panel and 20% of them were active in at least one assay; those are over-represented in the sample as a whole.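 Results are percent growth after 48 hours of single-concentration exposure. 100 means growth as in untreated cells, lower positive values show inhibition; negative values down to -100 show cell death.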 Unmarked numbers belong to inactive results. Calls of active or inactive are those of the source. How the source made its calls: active means growth percent below 10; inactive means the rest.

For `O=C1c2[nH]cc(CN[C@@H]3CCCN3)c2C(=O)c2c1c(O)c1ccccc1c2O`, the growth in the assay with DU-145 prostate was -98.6% (active); with K-562 leukemia it was -81.5% (active); in the assay on MALME-3M melanoma, -51.9% (active); in the assay with MDA-MB-231 breast, -96.7% (active); with RXF 393 renal, -98.2% (active); in the assay with SF-268 CNS it was -88.2% (active). Besides, the growth in the assay with SF-295 CNS was 70.5%; in the assay on SF-539 CNS, -94.1% (active); with UACC-257 melanoma, -64.9% (active); with M14 melanoma, -72.8% (active); with HCT-15 colon, -38.9% (active); in the assay with HT29 colon it was -98.4% (active). The growth is -71.6% (active) in the assay on SNB-75 CNS; -84.9% (active) in the assay with SNB-19 CNS; -98.9% (active) in the assay on U251 CNS; -95.1% (active) in the assay with PC-3 prostate; -89.8% (active) in the assay with SK-MEL-5 melanoma; -100% (active) in the assay with UACC-62 melanoma. Besides, the figures for the growth in the assay with LOX IMVI melanoma and with SK-MEL-28 melanoma were -93% (active) and -100% (active), respectively.

Turning to `COc1ccc(/C=N/NC(=O)c2cnn(CC(O)Cc3ccccc3)c2N)cc1OC1CCCC1` (stereo not given), the growth in the assay on DU-145 prostate is 91.2%; with K-562 leukemia, 99.5%; in the assay on MALME-3M melanoma it was 99.4%; with MDA-MB-231 breast it was 86.1%; in the assay with RXF 393 renal, 85.8%; in the assay on SF-268 CNS it was 98.3%. In addition, the growth with SF-295 CNS was 83.8%; in the assay on SF-539 CNS, 87.3%; with UACC-257 melanoma, 110%; with M14 melanoma it was 99.5%; in the assay on HCT-15 colon, 77.6%; in the assay on HT29 colon, 93.6%. The growth is 74.2% in the assay with SNB-75 CNS; 92.3% in the assay with SNB-19 CNS; 85.6% with U251 CNS; 69.9% in the assay with PC-3 prostate; 62.7% with SK-MEL-5 melanoma; 82.4% in the assay with LOX IMVI melanoma. Besides, in the assay with SK-MEL-28 melanoma, the growth was 107%.

Turning to `Cc1nn(CC(=O)O)c2c1C(=O)CC(C)(C)C2`, the growth was 118% in the assay on DU-145 prostate; 123% in the assay with K-562 leukemia; 118% with MALME-3M melanoma; 114% in the assay on MDA-MB-231 breast; 117% with RXF 393 renal; 103% in the assay with SF-268 CNS. For the same compound, the growth in the assay with SF-295 CNS was 102%; with SF-539 CNS, 102%; in the assay on UACC-257 melanoma, 96.9%; in the assay on M14 melanoma, 93.2%; in the assay with HCT-15 colon, 102%; with HT29 colon, 108%. Besides, the growth in the assay on SNB-75 CNS was 86.8%; in the assay with SNB-19 CNS it was 103%; with U251 CNS, 119%; in the assay with PC-3 prostate it was 102%; in the assay on SK-MEL-5 melanoma, 115%; with UACC-62 melanoma it was 91%. Further, in the assay on SK-MEL-28 melanoma, the growth is 105%.

With `COC(=O)CCC(=O)c1ccccc1`, the growth was 106% with DU-145 prostate; 96.9% in the assay on K-562 leukemia; 158% in the assay on MALME-3M melanoma; 111% in the assay with MDA-MB-231 breast; 139% in the assay with RXF 393 renal; 107% in the assay on SF-268 CNS. The growth in the assay with SF-295 CNS was 91.8%; with SF-539 CNS, 99.9%; in the assay on UACC-257 melanoma it was 106%; with M14 melanoma, 103%; in the assay with HCT-15 colon it was 102%; with HT29 colon, 105%. In addition, the growth in the assay with SNB-75 CNS is 117%; in the assay with SNB-19 CNS it was 102%; with U251 CNS it was 100%; in the assay with PC-3 prostate, 117%; in the assay on SK-MEL-5 melanoma, 130%; in the assay with UACC-62 melanoma, 104%. Also, the growth in the assay on SK-MEL-28 melanoma is 108%.

Take `CCN1CCN(c2ccc(Nc3ncc4ccc5ncn(C(C)C)c5c4n3)nc2)CC1`: the growth in the assay on DU-145 prostate was -22.7% (active); with K-562 leukemia it was 9.12% (active); with MALME-3M melanoma, -34% (active); in the assay with MDA-MB-231 breast, 0.653% (active); in the assay on RXF 393 renal, -85.4% (active); in the assay on SF-268 CNS, -34.2% (active). Further, the growth is -17.8% (active) with SF-295 CNS; -75.8% (active) with SF-539 CNS; 0.866% (active) in the assay with UACC-257 melanoma; -23.8% (active) with M14 melanoma; -0.238% (active) with HCT-15 colon; 5.37% (active) with HT29 colon. Besides, the growth with SNB-75 CNS is -66% (active); in the assay with SNB-19 CNS, 9.26% (active); in the assay with U251 CNS, 14.1%; in the assay on PC-3 prostate, 7.15% (active); with SK-MEL-5 melanoma it was -8.75% (active); with UACC-62 melanoma, -17% (active). Besides, the growth with LOX IMVI melanoma was -33.3% (active); with SK-MEL-28 melanoma it was -13.7% (active).

With `CCOc1ccc(-c2cnnn2-c2nonc2-n2cccc2)cc1`, the growth with DU-145 prostate was -9.36% (active); in the assay on K-562 leukemia, 5.54% (active); in the assay on MALME-3M melanoma, 52.6%; in the assay on MDA-MB-231 breast, 4.16% (active); in the assay with RXF 393 renal, -30.1% (active); in the assay with SF-268 CNS it was 50.7%. The growth in the assay on SF-295 CNS is 8.24% (active); with SF-539 CNS it was -19.5% (active); in the assay with UACC-257 melanoma it was 65%; with M14 melanoma, 9.7% (active); in the assay on HCT-15 colon, 22.6%; with HT29 colon it was 1.88% (active). Besides, the growth in the assay on SNB-75 CNS was 5.23% (active); with SNB-19 CNS, 37%; in the assay on U251 CNS it was 17.6%; in the assay with PC-3 prostate, 30.4%; in the assay with SK-MEL-5 melanoma it was 24.7%; in the assay on UACC-62 melanoma, 35.6%. For the same compound, the results for the growth in the assay with LOX IMVI melanoma and in the assay with SK-MEL-28 melanoma were 33.1% and 37.5%, respectively.

Take `COc1ccc(C2CC(c3cc(OC)c(OC)c(OC)c3)=NN2c2ccc(S(N)(=O)=O)cc2)cc1` (stereo not given): the growth with DU-145 prostate is 85.7%; in the assay with K-562 leukemia it was 33.1%; with MALME-3M melanoma it was 101%; in the assay on MDA-MB-231 breast it was 51.3%; in the assay on RXF 393 renal, 79.3%; in the assay on SF-268 CNS, 72.9%. Besides, the growth is 55.2% in the assay with SF-295 CNS; 77.8% in the assay on SF-539 CNS; 73.7% in the assay with UACC-257 melanoma; 64.6% in the assay on M14 melanoma; 66.8% with HCT-15 colon; 59.3% in the assay with HT29 colon. Further, the growth in the assay with SNB-75 CNS is 33.1%; in the assay with SNB-19 CNS, 74%; with U251 CNS it was 53.2%; with SK-MEL-5 melanoma it was 58.2%; in the assay on LOX IMVI melanoma, 52.9%; in the assay with SK-MEL-28 melanoma, 76.9%.
